From PubChem BioAssay
Many of the other results were omitted from the sample, so hits are more common in it than they were.
RGS12 GoLoco inh-1 – RGS12 GoLoco-Gai1 interaction inhibition. 0.44% of 230,000 active. Gai1:RGS12 GoLoco peptide FP, rhodamine, 10 min. Potency, µM (highest dose often 61.6 µM), for inactives: at the highest dose activity, negative = inhibition, usual class: inhibitors; active = well fitted inhibition curve with a large enough effect, not every such curve was filed as active; inactive = no such curve, though single readings can be large or run the other way; note: potency is the fitted concentration of half-maximal effect; % is set by controls: 0 for no effect and ±100 for the full control effect; nearly all actives have a fitted effect of over 30% in size
Target sequence (P63096 whole entry, looked up): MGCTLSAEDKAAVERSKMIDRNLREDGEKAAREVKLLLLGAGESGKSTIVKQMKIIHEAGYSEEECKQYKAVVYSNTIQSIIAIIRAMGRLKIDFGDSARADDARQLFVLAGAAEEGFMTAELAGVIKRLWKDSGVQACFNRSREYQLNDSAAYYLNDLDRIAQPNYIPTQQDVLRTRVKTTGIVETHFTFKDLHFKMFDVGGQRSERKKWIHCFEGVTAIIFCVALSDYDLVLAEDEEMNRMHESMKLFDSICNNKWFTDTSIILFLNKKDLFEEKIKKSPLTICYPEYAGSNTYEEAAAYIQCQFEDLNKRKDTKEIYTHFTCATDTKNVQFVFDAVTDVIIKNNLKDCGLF
TexasRed fluor – Texas Red fluorescence interference in TRb-SRC2 counter-screen; TRb/SRC2 Texas Red total fluorescence interference; Potency, µM (top dose mostly 106 µM), inactives show at the highest dose fluorescence change, negative = quenching; 0.29% of 280,000 active; AID 1479; active = well fitted curve in either direction with a large enough effect; inconclusive = small, poorly fitted or top-dose-only effect; note: potency is the fitted concentration of half-maximal effect; % is set by controls: 0 for no effect and ±100 for the full control effect
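Human TRβ ligand-binding domain (0.6 uM) and Texas Red SRC2 peptide (20 nM) in Tris buffer with 1 uM T3 and 5% DMSO were incubated with pinned compound for 5 hr at ambient temperature. Total fluorescence was computed as S + 2P (555/632 nm).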
CBFb-RUNX1 inh – CBF-beta/RUNX1 interaction disruption; Q01196+Q13951; AlphaScreen CBFb-His/RUNX1-biotin binding, biochemical; Potency, µM (highest dose often 59.8 µM), for inactives: at the highest dose activity, negative = inhibition, usual class: inhibitors; 230,000 tested, under 10 active; AID 1477; note: % of control where 0% means no effect
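CBF-beta (His) and RUNX1 (biotin), 30 nM each; 20 min preassociation; + compound, 15 min; + beads 50 ng each (Ni, streptavidin), 90 min; RT; AlphaScreen read.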
ERG Ets-DNA blk – blocks human ERG Ets domain binding to DNA; P11308; fluorescence polarization, His-ERG Ets domain / labelled DNA; Potency, µM (doses to about 76.9 µM), for inactives: top-dose FP activity, negative = inhibition, hits mostly inhibitors; 0.028% of 370,000 active; AID 624246; active = well fitted inhibition curve with a large enough effect in the polarisation, with a control signal flat; inconclusive = small, poorly fitted or top-dose-only effect, or effect the other way, or a change in a side signal; inactive = no such curve, though single readings can be large or run the other way; the % refers to the polarisation;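 note: polarization taken with two DNA probes labelled with fluorescein and Texas red; potency is the fitted concentration of half-maximal effect; % of control where 0% means no effect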
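His-tagged ERG Ets domain (1 uM in the protein solution; 300mM KCl, 50mM Tris-HCl, 1mM EDTA, 1mM DTT, pH 7.5) received compound, then a probe mix of 5 nM fluorescein-DNA and 100nM Texas-615-DNA. Fluorescence polarization was read for both dyes.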
TRb SRC2 PPI – TRbeta-SRC2 interaction inhibition | 0.065% of 280,000 active | TRbeta-SRC2 peptide binding, fluorescence polarization; receptor liganded with 1 µM T3 | Potency, µM (top dose mostly 106 µM), for the others: at the highest dose activity change, negative = inhibition, actives largely listed as inhibitors | P10828;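 note: potency is the fitted concentration of half-maximal effect; plate controls were bound peptide for no effect and peptide without receptor for full effect; nearly all actives have a fitted effect of over 50% in size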
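Polarization signal, normalized between peptide-alone and full complex controls, measured compound effects on T3-liganded human TRb LBD (0.6 uM) binding 20 nM Texas Red SRC2 peptide after 5 hr.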
RGS12 GoLoco inh-2 – RGS12 (human) GoLoco motif inhibition, red FP | shares compounds with RGS12 GoLoco inh-1 | 50% of 110 active | Gai1/rhodamine-RGS12 GoLoco peptide fluorescence polarization | Potency, µM (highest dose often 57.1 µM), inactives show at the top dose activity, negative = inhibition, most hits filed as inhibitors | AID 2390
* hit, by the source's call; ! = not confirmed by another sample; [ ] = remark or other dose. Unless noted, calls come from the whole dose curve; as a rule, active = well fitted curve in the direction sought with a large enough effect; inconclusive = small, poorly fitted or top-dose-only effect, or another doubt; inactive = no such curve, though single readings can be large; an effect the other way counts as inactive or inconclusive.

`C[n+]1ccc(-c2cc[n+](C)cc2)cc1` gave ERG Ets-DNA blk 1%.
For CCCC[N+]12CCC(CC1)C(=C(c1ccccc1)c1ccccc1)C2 the results were RGS12 GoLoco inh-1 7.9µM*, TexasRed fluor 1%, CBFb-RUNX1 inh -1%, ERG Ets-DNA blk -8%, TRb SRC2 PPI -3% and RGS12 GoLoco inh-2 16µM*.
O=C1C=CC(=O)c2c(O)cccc21 was read as RGS12 GoLoco inh-1 -6%, TexasRed fluor 8.9µM*[quencher] and TRb SRC2 PPI inconclusive.
For C[N+]12CCC(CC1)C(C#N)(N1CCOCC1)C2 (stereo not drawn) the results were RGS12 GoLoco inh-1 2.2µM*, TexasRed fluor -1%, CBFb-RUNX1 inh 4%, ERG Ets-DNA blk 2%, TRb SRC2 PPI 3% and RGS12 GoLoco inh-2 inconclusive.
`CCC[N+]12CCC(CC1)C(=C(c1ccccc1)c1ccccc1)C2` gave RGS12 GoLoco inh-1 7%, TexasRed fluor -4%, CBFb-RUNX1 inh -5%, ERG Ets-DNA blk 2% and TRb SRC2 PPI -12%.
Screening COc1ccc2c3c([nH]c2c1)C(C)=NCC3 returned RGS12 GoLoco inh-1 13%, TexasRed fluor 0%, CBFb-RUNX1 inh 3%, ERG Ets-DNA blk -6% and TRb SRC2 PPI -4%.
Screening NC(N)=Nc1ccc2[nH]c3c(c2c1)C[C@@]1(O)[C@H]2Cc4ccc(O)c5c4[C@@]1(CCN2CC1CC1)[C@H]3O5 returned RGS12 GoLoco inh-1 2.8µM*, TexasRed fluor -2%, CBFb-RUNX1 inh 4%, ERG Ets-DNA blk 8%, TRb SRC2 PPI -2% and RGS12 GoLoco inh-2 7.9µM*.
For C[C@H]1OC[C@@H](C[N+](C)(C)C)O1 the results were RGS12 GoLoco inh-1 4µM*, TexasRed fluor 0%, CBFb-RUNX1 inh 8%, ERG Ets-DNA blk 6% and TRb SRC2 PPI 7%.
Screening CC(C)(C)C(=O)[C@@H](Oc1ccc(Cl)cc1)n1cncn1 returned TexasRed fluor -1%[201 µM] and TRb SRC2 PPI 3%[201 µM].
For C=C1C(O)(c2ccccc2)C2CC[N+]1(C)CC2 (stereo not drawn) the results were RGS12 GoLoco inh-1 10µM*, TexasRed fluor -1%, CBFb-RUNX1 inh 5%, TRb SRC2 PPI -6% and RGS12 GoLoco inh-2 inconclusive.
For COc1cc2c(cc1OC)-c1c(O)c(OC)cc3c1[C@H](C2)N(C)CC3 the results were RGS12 GoLoco inh-1 11µM*, TexasRed fluor inconclusive, CBFb-RUNX1 inh 4%[21.7 µM] and TRb SRC2 PPI 40µM*.
`COP(=O)(OC)SCn1c(=O)oc2cc(Cl)cnc21` gave TexasRed fluor -12%[201 µM] and TRb SRC2 PPI -5%[201 µM].
C=C1N2CCC(CC2)C1(O)c1ccc(C)cc1 (stereo not drawn) was read as RGS12 GoLoco inh-1 -15%, TexasRed fluor 3%, CBFb-RUNX1 inh 2%, ERG Ets-DNA blk 0% and TRb SRC2 PPI 2%.
For COc1ccc(OC)c(NC(=O)Cn2cc(C(=O)c3ccccc3F)c3ccccc32)c1 the results were TexasRed fluor 4%, ERG Ets-DNA blk 1% and TRb SRC2 PPI 6%.
`COc1ccc(-c2ccccc2)cc1NNC(=O)OC(C)C` gave TexasRed fluor -3%[201 µM] and TRb SRC2 PPI 1%[201 µM].
Screening O=C1NC(=O)N(c2cccc(Cl)c2)C(=O)/C1=C\c1ccc(Sc2nc3ccccc3[nH]2)o1 returned RGS12 GoLoco inh-1 -43%, TexasRed fluor 22µM*[fluorescent], CBFb-RUNX1 inh inconclusive, ERG Ets-DNA blk 106% and TRb SRC2 PPI inconclusive.
